TrxR1 substrate = substrates of rat thioredoxin reductase 1; AID 588456; purified TrxR1 substrate turnover, NADPH consumption readout; hit rate 0.01% among 390,000; Potency, µM (highest dose often 114 µM); also: nearly all actives have a fitted effect of over 50% in size
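Rat TrxR1, dispensed at 90 nM, was prereduced with 400 uM NADPH (final) for 5 min at ~22 deg C, then incubated with compound 15 min before 400 uM selenite. A first-read NADPH fluorescence drop versus no-compound background flagged substrates.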
IDH1 R132H inh = inhibitors of human mutant IDH1 R132H; IDH1-R132H enzyme, NADPH consumption, diaphorase/resazurin fluorescence; AID 602179; hit rate 0.093% among 390,000; Potency, µM (titrated, usually from 76.6 µM), usual class: inhibitors; also: nearly all actives have a fitted effect of over 65% in size
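IDH1-R132H (0.5 ug/mL) preincubated 30 min with compound, then NADPH (0.016 mM) and alpha-KG (2 mM) added; 80 min at RT, pH 7.5. Remaining NADPH coupled via diaphorase/resazurin to fluorescence (540/590 nm); concentration-response curves normalized to no-enzyme control.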
PLK1 PBD inh = blocks phosphopeptide binding to human PLK1 polo-box domain; P53350; Plk1 PBD binding of FITC phosphopeptide, fluorescence polarization; AID 720504; hit rate 2.8% among 360,000; Potency, µM, usual class: inhibitors; also: series mostly up to about 57 µM; nearly all actives have a fitted effect of over 65% in size
Sfp inh = Sfp phosphopantetheinyl transferase inhibition. Q9F4F7. Biochemical Sfp PPTase activity, qHTS. Potency, µM, most hits filed as inhibitors. hit rate 3.5% among 310,000;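 also: the enzyme is Sfp with the accession as filed and its product quenches rhodamine fluorescence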
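Buffer: 50 mM Hepes-Na pH 7.6, 10 mM MgCl2, 0.01% Nonidet P-40, 0.01% BSA. Enzyme 15 nM, pre-exposed to compound 15 min; substrates then added and fluorescence change tracked over 30 min.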
VDR inh = vitamin D3 receptor (human) inhibition. VDR-SRC2-3 peptide fluorescence polarization, 2 h. Potency, µM, most hits filed as inhibitors. hit rate 0.93% among 400,000
Target sequence (P11473 whole entry, looked up): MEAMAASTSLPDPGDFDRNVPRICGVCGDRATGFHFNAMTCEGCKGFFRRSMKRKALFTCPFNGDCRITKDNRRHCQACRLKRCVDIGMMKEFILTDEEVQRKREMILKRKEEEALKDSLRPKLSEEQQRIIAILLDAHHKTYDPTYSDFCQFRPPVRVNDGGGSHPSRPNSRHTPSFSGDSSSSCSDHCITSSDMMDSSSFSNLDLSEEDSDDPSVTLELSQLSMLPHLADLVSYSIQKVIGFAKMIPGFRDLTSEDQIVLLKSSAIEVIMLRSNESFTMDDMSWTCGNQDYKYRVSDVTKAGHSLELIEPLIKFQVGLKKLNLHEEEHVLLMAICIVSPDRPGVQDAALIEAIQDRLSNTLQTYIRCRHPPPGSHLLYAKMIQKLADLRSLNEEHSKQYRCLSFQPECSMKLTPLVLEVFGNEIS
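FP read-out; VDR + SRC2-3 coactivator peptide; 23 nl compound by pintool; 2 h RT incubation; reagents held at 4 deg C, protected from light.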
TrxR1 inh = blocks rat thioredoxin reductase 1; O89049; recombinant rTrxR1, NADPH fluorescence consumption, selenite substrate; Potency, µM (highest dose often 114 µM), most hits filed as inhibitors; hit rate 1% among 390,000; also: nearly all actives have a fitted effect of over 65% in size
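Rat TrxR1 (90 nM in the dispensed reagent) was pre-reduced with 400 uM NADPH for 5 min at room temperature, then incubated with compound for 15 min. After 400 uM selenite was added, NADPH fluorescence (Ex 340/Em 450 nm) was followed for 8 min.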
Each line names hits and unclear results; the compound was inactive in the other large screens. A selection: hits, their analogues and other compounds. The true share with any hit is near 5.2%. Calls follow the shape of the dose curve; as a rule, active = well fitted curve in the direction sought with a large enough effect; inconclusive = small, poorly fitted or top-dose-only effect, or another doubt; inactive = no such curve, though single readings can be large; an effect the other way counts as inactive or inconclusive.

CCCCn1c(SCC(=O)Nc2sc3c(c2C(N)=O)CCC3)nnc1-c1ccccc1	PLK1 PBD inh inconclusive, VDR inh inconclusive, TrxR1 inh 35.5µM (no result: Sfp inh)
O=C(CSc1ccc(Cl)cc1)NC(=O)NCc1ccco1	PLK1 PBD inh 2.99µM, VDR inh inconclusive
COc1ccccc1C=NNC(=O)c1ccncc1	none (no result: Sfp inh)
COc1ccc(OC)c(CNc2nc3ccccc3n2CCN2CCCCC2)c1	Sfp inh 79.4µM
CC(C)Sc1nc2sc3c(c2c(=O)n1Cc1ccccc1)CCCC3	none (no result: PLK1 PBD inh, Sfp inh)
O=P(C1=C(N2CCOCC2)/C(=C\c2ccccc2)CC1)(N1CCOCC1)N1CCOCC1	TrxR1 inh inconclusive
Cc1cc(C)c(NC(=O)c2ccc3c(c2)NC(=O)C(C)S3)c(C)c1 (stereo not drawn)	none (no result: Sfp inh)
CCOc1ccc(NC(=O)CN2C(=O)/C(=C3\SC(=S)N(C4CCS(=O)(=O)C4)C3=O)c3ccccc32)cc1 (stereo not drawn)	PLK1 PBD inh inconclusive, Sfp inh 56µM
COc1ccc(-n2c(C)cc(/C=N/Nc3nnc(C)n3N)c2C)cc1	Sfp inh 32µM, VDR inh inconclusive, TrxR1 inh inconclusive
S=C1CSc2ccccc2N1	none
O=C(O)CSc1nnc(CNc2cccc(C(F)(F)F)c2)n1Cc1ccco1	Sfp inh 39.8µM
Cc1ccc(S(=O)(=O)n2cccc2/C=C/[N+](=O)[O-])cc1	PLK1 PBD inh 7.5µM (no result: TrxR1 substrate, Sfp inh, VDR inh, TrxR1 inh)
Cc1oc(-c2ccccc2)cc1C(=O)Nc1ccccc1	none
Nc1nccnc1C(=O)OCC(=O)NC1CCCc2ccccc21 (stereo not drawn)	none (no result: Sfp inh)
COc1ccccc1CNC(=O)CSc1n[nH]c(N)n1	none
Cc1[nH]c2ccccc2c1C(C[N+](=O)[O-])c1ccco1 (stereo not drawn)	PLK1 PBD inh inconclusive, TrxR1 inh 13µM
Cc1ccc(C)c(NC(=O)CCn2cnnn2)c1	PLK1 PBD inh 29.9µM
CCOC(=O)c1c(C)[nH]c(N=Nc2ccccc2Cl)c1C	Sfp inh inconclusive
COc1ccc(Cl)cc1CC=NNC(=O)c1cccc(C)c1O	VDR inh inconclusive (no result: Sfp inh)
Cc1ccc(OCCCCn2cnc3ccccc32)c(C)c1	Sfp inh 50µM
Cc1ccc(Cn2c(/C=C/c3ccco3)nc3ccccc32)cc1	Sfp inh inconclusive
Cc1cc2nc(C3CCCCC3)c(Cc3ccccc3)n2c(C)c1Br	none (no result: TrxR1 substrate, IDH1 R132H inh, Sfp inh, VDR inh, TrxR1 inh)
Cc1cc2c(cc1S(=O)(=O)N1CCN(c3cccc(C)c3C)CC1)OCC(=O)N2	none
CCOC(=O)C1CCN(C(=O)c2cc(-c3ccncc3)nc3ccccc23)CC1	none (no result: Sfp inh)
Clc1ccc(C2=Nn3c(Cn4nnc5ccccc54)nnc3SC2)cc1	PLK1 PBD inh 8.4µM, Sfp inh 32µM, VDR inh 79µM
O=Cc1ccc(N2CCOCC2)cc1	none (no result: IDH1 R132H inh, PLK1 PBD inh, Sfp inh, VDR inh)
COc1ccc(CCNC(=O)CC(=O)N/N=C/c2ccc(Br)cc2)cc1OC	none
Cc1ccc(S(=O)(=O)N(CC(=O)O)Cc2ccco2)cc1	none
COc1cc(/C=C/C(=O)OCC(=O)NCc2ccc(F)cc2)ccc1O	none (no result: Sfp inh)
Cc1ccc2nc(-c3ccc(C)c(NC(=O)COc4ccc(Cl)cc4)c3)oc2c1	none (no result: IDH1 R132H inh, PLK1 PBD inh, Sfp inh, VDR inh)
CCOC(=O)Cc1cc(C(=O)Nc2ccc(Br)cc2)sc1-c1ccc(C)cc1	none (no result: PLK1 PBD inh, Sfp inh)
CC(C)N(CCCNC(=O)CC1Oc2ccccc2NC1=O)Cc1ccccc1 (stereo not drawn)	PLK1 PBD inh 27µM
O=C(O)[C@H]1O[C@@H](Oc2ccc3ccc(=O)oc3c2)[C@H](O)[C@@H](O)[C@@H]1O	Sfp inh inconclusive (no result: TrxR1 substrate, IDH1 R132H inh, PLK1 PBD inh, TrxR1 inh)
Cc1cc(C=C2C(=O)CCCC2=O)c(C)n1-c1ccccc1	PLK1 PBD inh inconclusive
Cc1cc(C(=O)Nc2ccc(C(C)C)cc2)c2c(C)nn(-c3ccccc3)c2n1	none (no result: PLK1 PBD inh, Sfp inh)
CCOc1ccccc1CNC(=O)Cn1ccc2cc(S(=O)(=O)N3CCC(C)CC3)ccc21	none
COc1ccc(CC(=O)NCC2CCCN(Cc3cccc(C(F)(F)F)c3)C2)cc1 (stereo not drawn)	PLK1 PBD inh 27µM, VDR inh inconclusive
CCCC(=O)Nc1sc(Cc2ccccc2)c(C)c1C(N)=O	PLK1 PBD inh 5.32µM, Sfp inh 12.6µM, VDR inh inconclusive
CCOC(=O)c1c(C)[nH]c(C2=NNC(=Nc3ccccc3OC)SC2)c1C	Sfp inh 79µM, VDR inh inconclusive
CC1(C)CC(=O)C(Sc2ccccc2)=C(O)C1	PLK1 PBD inh 12µM
CN(C)c1ccc(NC(=O)CN2CCC(N3CCCCC3)CC2)cc1	Sfp inh 89.1µM
COC(C/C=C/C(=O)[C@H](C)OCc1ccccc1)OC	VDR inh inconclusive, TrxR1 inh 45µM (no result: Sfp inh)
O=C(CCN1C(=O)c2ccccc2C1=O)NCc1ccc(F)cc1	none
COC(=O)CN1CCC(=O)c2ccccc2S1(=O)=O	none (no result: IDH1 R132H inh, PLK1 PBD inh)
CCOC(=O)N1CCN(C(=O)c2ccc3c(c2)NC(=O)/C(=C\c2ccc(OC)c(OC)c2)S3)CC1	VDR inh inconclusive, TrxR1 inh 25.1µM
COc1ccc(NC(=O)C2CCCN(S(=O)(=O)c3ccc(Cl)cc3)C2)cc1 (stereo not drawn)	none (no result: PLK1 PBD inh, Sfp inh)
Cc1c(Cl)cccc1NC(=S)N(Cc1ccco1)C(C)c1ccccn1 (stereo not drawn)	VDR inh inconclusive
O=C(/C=C/c1ccco1)NCC1COc2ccccc2O1 (stereo not drawn)	PLK1 PBD inh inconclusive, Sfp inh inconclusive, VDR inh inconclusive, TrxR1 inh 16µM
COc1ccc(C(=O)NCC(=O)OCC(=O)c2cccc3ccccc23)cc1	none (no result: IDH1 R132H inh, PLK1 PBD inh, Sfp inh)
O=C(/C=C/c1ccco1)NCc1ccc2c(c1)OCO2	Sfp inh inconclusive, TrxR1 inh 35µM
N/C(=C\C(=O)c1cc(Cl)ccc1O)C(Cl)(Cl)Cl	PLK1 PBD inh 6.7µM, VDR inh inconclusive
Cc1cccc(C)c1N1C(=O)c2ccccc2NC(=O)C1C(=O)NCCOc1ccccc1 (stereo not drawn)	none (no result: TrxR1 substrate, IDH1 R132H inh, Sfp inh, VDR inh, TrxR1 inh)
Cc1cccc(N(Cc2ccccc2)C(=O)CCl)c1	TrxR1 inh 8.9µM
O=C(CNC(=O)c1[nH]cnc1C(=O)N[C@@H](Cc1ccccc1)C(=O)OCc1ccccc1)OCc1ccccc1	none
O=C(NC(=S)Nc1ccc(N2CCOCC2)c(Cl)c1)c1sc2ccccc2c1Cl	Sfp inh inconclusive
Cn1c(=O)c2c(ncn2CC(=O)N/N=C/C(Cl)=C/c2ccccc2)n(C)c1=O	none
N#C/C(=C\c1ccc(OCc2ccccc2)cc1)C(N)=O	PLK1 PBD inh 9.5µM, VDR inh inconclusive
